PubChem BioAssay AID1211 (NMMLSC, 2008)
Activity calls are given as the source filed them. The rule behind the calls is not given here.

Molecular target: Estrogen receptor (Homo sapiens) (UniProt P03372)
Test: ERalpha ligand binders by competition, primary screen, cell-based, Cos7 ERalpha-GFP, flow cytometry (AID 1211);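 note: 0% = DMSO vehicle wells and 100% = no E2-Alexa633 signal left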
Details: fluorescent ligand competition, stronger effect = higher value

Chain of Estrogen receptor (Homo sapiens) (P03372 whole entry, looked up): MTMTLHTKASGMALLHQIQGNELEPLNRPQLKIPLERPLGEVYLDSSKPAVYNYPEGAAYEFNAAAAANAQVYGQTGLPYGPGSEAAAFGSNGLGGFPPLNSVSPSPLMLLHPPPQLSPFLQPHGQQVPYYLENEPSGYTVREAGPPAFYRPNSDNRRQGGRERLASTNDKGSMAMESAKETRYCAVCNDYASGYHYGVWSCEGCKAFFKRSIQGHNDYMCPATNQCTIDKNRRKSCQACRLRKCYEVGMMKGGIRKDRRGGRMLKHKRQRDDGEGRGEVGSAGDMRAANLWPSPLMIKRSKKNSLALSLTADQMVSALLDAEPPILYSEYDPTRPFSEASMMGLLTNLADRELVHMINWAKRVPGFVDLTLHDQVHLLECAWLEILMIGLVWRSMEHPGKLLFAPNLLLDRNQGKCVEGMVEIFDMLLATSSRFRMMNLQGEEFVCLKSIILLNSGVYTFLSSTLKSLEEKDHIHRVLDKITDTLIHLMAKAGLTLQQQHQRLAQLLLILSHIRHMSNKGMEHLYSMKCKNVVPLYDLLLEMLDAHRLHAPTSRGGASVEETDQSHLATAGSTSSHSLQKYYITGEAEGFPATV

SMILES	inhibition of ligand binding (at 10 µM)	inhibition of ligand binding (binding inhibition, at 0.1 µM) [%]
Cc1ccccc1OCC1Cc2c(nc(N)c(C#N)c2N)O1 (configuration not stated)	31% (inactive)	13
O=C(Nc1ccc(O)cc1C(=O)O)c1ccc2c(c1)C(=O)N(Cc1ccco1)C2=O	33% (active)	86
CC(=O)c1ccc2c(c1)C1C=CCC1C(C(=O)O)N2 (configuration not stated)	42% (inactive)	39
O=c1cc(O)c2sc(Nc3ccc(F)cc3)nc2[nH]1	9% (inactive)	48
CCN1CCc2nc(NC(=O)Cc3ccc4c(c3)OCCO4)sc2C1	36% (inactive)	31
Cc1snc2sc(C(=O)c3ccc(Br)cc3)c(N)c12	48% (inactive)	29
COc1ccc(C2C=C(c3ccc(Cl)cc3)Nc3nc(NC(C)=O)nn32)cc1 (configuration not stated)	42% (inactive)	22
COc1ccc(C)cc1-n1nnnc1SCC(=O)NC(=O)NCc1ccco1	15% (inactive)	26
CC(=O)N1c2ccc(Cl)cc2C2C=CCC2C1c1cccc2ccccc12 (configuration not stated)	0% (inactive)	13
CCOC(=O)c1c(C)[nH]c(C)c1C(=O)CSc1nnc(-c2cc(OC)c(OC)c(OC)c2)o1	57% (inactive)	38
O=C(CCCn1c(=S)[nH]c2ccccc2c1=O)N1CCN(c2cccc(Cl)c2)CC1	55% (inactive)	15
COc1ccc(NC(=O)CN(c2ccccc2)S(=O)(=O)N(C)C)cc1OC	16% (inactive)	16
CCCSC1=N/C(=C\C=C\c2ccco2)C(=O)S1	0% (inactive)	31
COc1ccc(NC(=O)c2ccco2)cc1N	2% (inactive)	3
C/C(N)=C(/C#N)C(=O)CSc1nnc(COc2ccccc2Cl)o1	20% (inactive)	8
O=C(OC1CCCCC1)c1ccc2c(c1)C1C=CCC1C(C(=O)O)N2 (configuration not stated)	42% (inactive)	14
Cc1nnc(SCC(=O)NC(=O)NCc2ccco2)n1Cc1ccccc1	8% (inactive)	12
Cc1cc([N+](=O)[O-])c2c(c1C)C1C=CCC1C(c1ccccn1)N2 (configuration not stated)	72% (active)	10
CCOc1ccccc1N1CSC2=C(C#N)C(c3c(OC)ccc4ccccc34)CC(=O)N2C1 (configuration not stated)	19% (inactive)	17
O=C(Cc1ccccc1)Nc1ccc2oc(-c3cccnc3)nc2c1	32% (inactive)	44
O=C(Cc1ccc(S(=O)(=O)N2CCOCC2)s1)Nc1nc2c(s1)CCCC2	46% (inactive)	32
Cc1cs/c(=N\N=C\c2ccc(O)cc2)n1Cc1ccco1	51% (inactive)	55

SMILES	inhibition of ligand binding (at 10 µM)	inhibition of ligand binding (binding inhibition, at 0.1 µM) [%]
COc1ccccc1-c1nnc2n1N=C(c1ccc(O)c(O)c1)CS2	46% (inactive)	10
O=C1/C(=C\c2ccco2)SC(=S)N1c1ccc(O)cc1	61% (inactive)	31
COc1ccc(OC)c(/C=N/c2oc(-c3ccco3)c(-c3ccco3)c2C#N)c1	25% (inactive)	19
CN(CC(=O)NC(=O)NCc1ccco1)Cc1nc2ccccc2c(=O)[nH]1	17% (inactive)	64
COC(=O)c1ccc(CC(=O)c2c(C)cc(O)cc2O)o1	34% (inactive)	43
O=C(Nc1ccc(O)cc1)C1CC=CCC1 (configuration not stated)	6% (inactive)	9
O=C(c1cccc(F)c1)N1CCN(C(=O)c2cc3ncc(Br)cn3n2)CC1	35% (inactive)	50
Cc1ccc(C2=Nc3ccccc3N=C(c3ccco3)C2)c(O)c1	2% (inactive)	26
COc1ccc(C2Nc3ccccc3C(=O)N2c2ccc(Cl)cc2)cc1Cn1cc([N+](=O)[O-])cn1 (configuration not stated)	29% (inactive)	49
CCOc1ccccc1C1C(C#N)=C(N)Nc2onc(-c3ccccc3)c21 (configuration not stated)	9% (inactive)	20
Cn1c(-c2ccc3nc(N)sc3c2)nc2cc(N)ccc21	36% (inactive)	37
COc1ccc(CNC(=O)c2cc(-c3cccs3)on2)cc1	40% (active)	90
COc1ccc(C2Nc3ccccc3C(=O)N2c2ccccc2)cc1Cn1cc([N+](=O)[O-])cn1 (configuration not stated)	29% (inactive)	12
Oc1ccccc1C1=Nc2ccccc2N=C(c2cccs2)C1	1% (inactive)	54
Cc1cc(C)n2nc(SCc3cc(=O)oc4cc(O)ccc34)nc2n1	49% (inactive)	5
CCN(c1ccccc1)S(=O)(=O)c1cc(C(=O)O)ccc1C	7% (inactive)	20
Oc1c(Cl)cc(Cl)cc1Sc1cc(Cl)cc(Cl)c1O	37% (inactive)	28
O=C(CSc1nc(C2CCCCC2)n(-c2ccccc2)n1)NCC(F)(F)F	41% (inactive)	46
CCOC(=O)N1CCN(c2ccc(O)cc2)CC1	57% (inactive)	56
CCc1ccc2nc(NC(=O)c3ccc4c(=O)[nH]c(CN5CCOCC5)nc4c3)sc2c1	32% (inactive)	9
CC(C)C1Nc2c(O)cc(Cl)c([N+](=O)[O-])c2C2C=CCC21 (configuration not stated)	40% (inactive)	16
O=c1oc2ccccc2cc1-c1ccc(O)cc1O	33% (inactive)	18

SMILES	inhibition of ligand binding (at 10 µM)	inhibition of ligand binding (binding inhibition, at 0.1 µM) [%]
N#Cc1c(NCCN)nc(NCc2ccccc2)c2c1CCN(Cc1ccccc1)C2	65% (inactive)	15
COc1ccc(C2Nc3ccccc3C(=O)N2c2ccc(F)cc2)cc1CSc1ccccn1 (configuration not stated)	10% (inactive)	28
Cc1cc(C2(c3ccc(O)c(C)c3)OC(=O)c3ccccc32)ccc1O	49% (inactive)	11
O=C(COC(=O)c1cccc(S(=O)(=O)N2CCc3ccccc3C2)c1)NCc1ccco1	35% (inactive)	7
C1=C(N2CCOCC2)/C(=C/c2nc3ccccc3[nH]2)CC1	50% (inactive)	41
CC1(C)CC(=O)C2=C(C1)OC(c1ccc(O)cc1)C(C#N)=C2N (configuration not stated)	34% (inactive)	5
CC1CCc2c(sc(NC(=O)c3ccc(Cn4cc([N+](=O)[O-])cn4)o3)c2C#N)C1 (configuration not stated)	44% (inactive)	39
O=C1NC(c2ccc(Br)cc2)Nc2sc3c(c21)CCC3 (configuration not stated)	29% (active)	69
COC(=O)C1=C(O)/C(=C\c2ccc(CNC(=O)C(=O)Nc3ccc(C)c(C)c3)o2)N=C1C	32% (inactive)	31
CC(Oc1ccc(Cl)cc1Cl)C(=O)Nc1ccc2oc(-c3ccncc3)nc2c1 (configuration not stated)	48% (inactive)	40
COc1cc2c(cc1OC)C(Cc1ccc(O)cc1)N(C)CC2 (configuration not stated)	0% (inactive)	16
O=C(Nc1ccc2oc(-c3ccccc3F)nc2c1)c1cncc(Br)c1	41% (inactive)	38
N=C1C(c2nc3ccccc3[nH]2)=C(O)CN1c1ccc(CC(=O)O)cc1	45% (active)	96
O=c1cc(O)c2c(=O)n(-c3ccccc3)c3c(c2o1)CCCCCC3	31% (inactive)	1
Oc1c(C=Nc2cccc3cccnc23)sc2ccccc12	40% (inactive)	21
Cc1ccccc1CSCC(=O)NC(=O)NCc1ccco1	53% (inactive)	27
Cc1nc2ccc(C(=O)O)cc2[nH]1	55% (inactive)	52
Cc1ccc(C)c(SCC(=O)OCC(=O)c2ccco2)c1	0% (inactive)	28
COc1cccc(-c2nnc(NC(=O)Cc3cccs3)s2)c1	52% (inactive)	20
CC1(N2CCOCC2)CC2(O)C(=[N+]1[O-])CCc1nonc12 (configuration not stated)	34% (inactive)	46
Cc1nc2ccccc2c(=O)n1/N=C/c1c(O)ccc2oc3c(c12)CCCC3	48% (inactive)	52
COc1ccc(C(N)CCc2ccc(C)o2)cc1 (configuration not stated)	30% (inactive)	39

SMILES	inhibition of ligand binding (at 10 µM)	inhibition of ligand binding (binding inhibition, at 0.1 µM) [%]
O=C(CSc1nc2c(cnn2-c2ccccc2)c(=O)[nH]1)c1ccc(Cl)cc1	18% (inactive)	1
CC1(C)CCCN(C(=O)c2coc(=O)c(Br)c2)C1	33% (inactive)	25
CCOC(=O)c1cc2c(c(CSc3nc4ccccc4c(=O)n3Cc3ccco3)c1)OCOC2	46% (inactive)	18
C=CCn1c(SCC(=O)NC(=O)NCc2ccco2)nc2sc(CC)cc2c1=O	10% (inactive)	3
CC(=O)c1ccc(NCC(=O)N2CCN(c3ccccc3)CC2)cc1	58% (inactive)	18
Nc1ccc2oc(-c3ccc4nc[nH]c4c3)nc2c1	31% (inactive)	55
O=S(=O)(NCCc1csc(-c2cccnc2)n1)c1ccc(Cl)s1	72% (active)	35
O=C1C2CC=C(Cl)CC2C(=O)N1CCCCCCN1C(=O)C2CC=C(Cl)CC2C1=O (configuration not stated)	36% (inactive)	34
COc1ccc(-c2nnc(SCC(=O)/C(C#N)=C(\C)N)o2)cc1	40% (inactive)	16
CCCc1nnc2n1N=C(c1ccc(-c3cc(Cl)ccc3Cl)o1)CS2	47% (inactive)	27
O=C(O)c1ccc(Cl)c2c1C1C=CCC1C(c1ccccn1)N2 (configuration not stated)	43% (inactive)	10
C/C(=N\Nc1ccc([N+](=O)[O-])cc1)c1cccc(N)c1	4% (inactive)	35
O=C(COC(=O)CCOc1ccccc1)NCc1ccco1	50% (inactive)	57
COCc1cc(=O)n2c(-c3ccc(C)cc3)n[nH]c2n1	40% (inactive)	62
O=C1N/C(=C\c2ccc(O)cc2)C(=O)c2ccccc21	30% (inactive)	14
COc1cc(-c2nc3ccc4ccccc4c3c3c2CCC3)ccc1O	46% (active)	87
CN(C)S(=O)(=O)N(CC(=O)N(Cc1ccccc1)Cc1ccccc1)c1ccccc1	23% (inactive)	24
Oc1ccc(C2=Nn3c(nnc3-c3ccco3)SC2)cc1O	32% (inactive)	27
Cc1cc(C)cc(OCC(=O)Nc2ccc(N3CCCC3)cc2)c1	80% (active)	17
Cc1ccc2[nH]c(=O)c(C3C(C#N)=C(N)Oc4c3ccc3cccnc43)cc2c1 (configuration not stated)	27% (inactive)	26
